{
  "source": "PubChem BioAssay (NCI)",
  "note": "About 83,000 compounds went through this panel and 20% of them were active in at least one assay; those are over-represented in the sample as a whole.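 Cell lines were cultured in 96-well plates, exposed to a single compound concentration, and assessed for percent growth 48 hours later.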 Unmarked numbers belong to inactive results. The source made the active and inactive calls. Rule for the calls: active = growth percent below 10; inactive = the rest.",
  "data": [
    {"system": "MDA-MB-468 breast", "assay": "NCI-60 one-dose screen, 48 h (100 = growth as untreated, 0 = no growth, -100 = all killed)", "settings": "10 µM unless noted", "values": [
      {"compound": "O=C(N/N=C/c1cc2ccccc2nc1Cl)c1cc(-c2nc3ccccc3[nH]2)nc2ccccc12", "growth": "98.5%"},
      {"compound": "C#Cc1cccc(Nc2ncnc3cc(NC(=O)CCl)ccc23)c1", "growth": "-60.8% (active)"},
      {"compound": "COc1ccc(OC)c(/C=C/c2nnc(Nc3ccccc3)o2)c1", "growth": "103%"},
      {"compound": "O=C(Nc1cccc(Cl)c1)Nc1nc2cc([N+](=O)[O-])ccc2o1", "growth": "53.4%"},
      {"compound": "CCc1nc2cc(/C=C/C(=O)NO)c(F)cc2c(=O)n1CCc1ccccc1", "growth": "-32.9% (active)"},
      {"compound": "COc1ccc(-c2nc(N)ncc2Oc2ccccc2OC)c(O)c1", "growth": "-2.89% (active)"},
      {"compound": "CC1=CC=C(NC(=O)/C=C/c2ccccc2)CC1Nc1nccc(-c2cccnc2)n1", "note": "(stereo not given)", "growth": "3.07% (active)"},
      {"compound": "O=C(N/N=C/c1ccccc1O)c1ccccc1Nc1ccnc(C(F)(F)F)c1", "growth": "-18.4% (active)"},
      {"compound": "O=C(Cc1ccc(/C=C/C(=O)c2ncc[nH]2)cc1)Nc1ccc(Br)cc1", "growth": "19.6%"},
      {"compound": "CC(C)N1C(=O)/C(=c2\\sc3n(c2=O)C2C(NN=3)N(C)C(=O)N2C)c2ccccc21", "note": "(stereo not given)", "growth": "37.3%"},
      {"compound": "CC(CN1CCN(CC(C)Nc2ccnc3cc(Cl)ccc23)CC1)Nc1ccnc2cc(Cl)ccc12", "note": "(stereo not given)", "growth": "-62.8% (active)"},
      {"compound": "Clc1ccccc1[C@@H]1C[C@@H]2Cc3cc(Br)c4ccccc4c3N1O2", "growth": "4.19% (active)"},
      {"compound": "CN1CCN(CCCOc2ccc3ncnc(Nc4ccc(Oc5cccc(C(F)(F)F)c5)c(Cl)c4)c3c2)CC1", "growth": "-24.2% (active)"},
      {"compound": "CCCCCCCCCCCCCCCCCC1=NCCN1CCO", "growth": "102%"},
      {"compound": "Clc1cc(Cl)cc(-c2cnc3nonc3n2)c1", "growth": "82%"}
    ]}
  ]
}
